Of roughly 8,800 targets only a part is listed; those with a hit were picked by preference. About 0.5% of all pairs of compound and target were hits. Values without a mark were called inactive.
Assays:
Experiment in all cases: log2 fold change, soluble protein after heating vs DMSO (PISA); higher = thermal stabilisation; K562 lysate, 10 uM; active = over 0.2 and 3.5 SD of the protein, either way, in both replicates (recomputed)
[1] = compound: Cc1cn(-c2cc(NC(=O)c3ccc(C)c(Nc4nccc(-c5cccnc5)n4)c3)cc(C(F)(F)F)c2)cn1 [nilotinib]
In short: (§1)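 Values give the log-two fold change in thermal stability against solvent controls, from duplicates. Crude K562 extract at 1 mg/mL protein, made by dounce homogenisation in PBS pH 7.4 with 1 mM MgCl2, was treated with 10 μM compound for 30 min. After 3 min heating across 48°C-58°C, aliquots were pooled, adjusted to 0.5% NP-40 at 4°C and centrifuged at 21,000xg for 90 min. The supernatant was measured by TMTpro 16plex LC-MS/MS with channel sums equalised.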

[2] = compound: Cc1nc(Nc2n[nH]c3c2CN(C(=O)N[C@H](CN(C)C)c2ccccc2)C3(C)C)c2sccc2n1
In short: as §1

[3] = compound: Cc1nc(Nc2ncc(C(=O)Nc3c(C)cccc3Cl)s2)cc(N2CCN(CCO)CC2)n1 [dasatinib]
In short: as §1

[4] = compound: Cc1ncc(-c2ccnc(Nc3ccc(S(C)(=O)=O)cc3)n2)n1C(C)C
In short: as §1

[5] = compound: Cn1cc(-c2ccc3c(c2)CCN3C(=O)Cc2cccc(C(F)(F)F)c2)c2c(N)ncnc21
In short: as §1

[6] = compound: Cn1cc(CNCC2CCN(c3ncc(C(=O)NO)cn3)CC2)c2ccccc21 [quisinostat]
In short: as §1

[7] = compound: Cn1cncc1[C@@](N)(c1ccc(Cl)cc1)c1ccc2c(c1)c(-c1cccc(Cl)c1)cc(=O)n2C [tipifarnib]
In short: as §1

[8] = compound: NC(=O)Nc1cc(-c2cccc(F)c2)sc1C(=O)N[C@H]1CCCNC1
In short: as §1

[9] = compound: NC(=O)c1cnc(N[C@@H]2CCCC[C@@H]2N)nc1Nc1cccc(-n2nccn2)c1
In short: as §1

[10] = compound: NC1(c2ccc(-c3nc4ccn5c(=O)[nH]nc5c4cc3-c3ccccc3)cc2)CCC1
In short: as §1

[11] = compound: NCC(=O)Nc1ccc(-n2nc(C(F)(F)F)cc2-c2ccc3c(ccc4ccccc43)c2)cc1
In short: as §1

[12] = compound: O=C(CCCCCCC(=O)Nc1ccccc1)NO [vorinostat]
In short: as §1

[13] = compound: O=C(O)c1ccc2c(c1)nc(Nc1cccc(Cl)c1)c1ccncc12 [silmitasertib]
In short: as §1

[14] = compound: O=C1NC(=O)C(c2cnc3ccccn23)=C1c1cn2c3c(cc(F)cc13)CN(C(=O)N1CCCCC1)CC2
In short: as §1

[15] = compound: c1cn2cc(-c3ccc4cn[nH]c4c3)nc(Nc3ccc(N4CCOCC4)cc3)c2n1 [entospletinib]
In short: as §1

Chain of UniProt O95202 (O95202 whole entry, looked up): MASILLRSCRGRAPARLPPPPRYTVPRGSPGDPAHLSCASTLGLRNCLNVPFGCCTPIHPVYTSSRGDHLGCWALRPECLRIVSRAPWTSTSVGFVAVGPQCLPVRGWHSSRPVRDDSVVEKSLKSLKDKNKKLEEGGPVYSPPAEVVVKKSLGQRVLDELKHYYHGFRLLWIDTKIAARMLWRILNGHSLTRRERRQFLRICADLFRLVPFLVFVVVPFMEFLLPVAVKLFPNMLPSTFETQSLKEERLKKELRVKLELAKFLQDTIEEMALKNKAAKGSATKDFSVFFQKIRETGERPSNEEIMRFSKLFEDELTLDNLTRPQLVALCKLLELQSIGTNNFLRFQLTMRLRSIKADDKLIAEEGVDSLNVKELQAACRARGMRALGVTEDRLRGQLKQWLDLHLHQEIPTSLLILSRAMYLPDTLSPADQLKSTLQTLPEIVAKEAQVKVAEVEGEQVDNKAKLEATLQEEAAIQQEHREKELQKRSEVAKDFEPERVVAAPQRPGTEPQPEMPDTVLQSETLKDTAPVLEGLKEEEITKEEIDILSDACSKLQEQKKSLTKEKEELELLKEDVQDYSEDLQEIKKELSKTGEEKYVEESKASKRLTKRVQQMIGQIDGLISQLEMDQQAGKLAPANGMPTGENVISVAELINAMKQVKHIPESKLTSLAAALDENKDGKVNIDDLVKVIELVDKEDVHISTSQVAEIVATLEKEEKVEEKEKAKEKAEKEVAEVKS
Chain of UniProt O14782 (O14782 whole entry, looked up): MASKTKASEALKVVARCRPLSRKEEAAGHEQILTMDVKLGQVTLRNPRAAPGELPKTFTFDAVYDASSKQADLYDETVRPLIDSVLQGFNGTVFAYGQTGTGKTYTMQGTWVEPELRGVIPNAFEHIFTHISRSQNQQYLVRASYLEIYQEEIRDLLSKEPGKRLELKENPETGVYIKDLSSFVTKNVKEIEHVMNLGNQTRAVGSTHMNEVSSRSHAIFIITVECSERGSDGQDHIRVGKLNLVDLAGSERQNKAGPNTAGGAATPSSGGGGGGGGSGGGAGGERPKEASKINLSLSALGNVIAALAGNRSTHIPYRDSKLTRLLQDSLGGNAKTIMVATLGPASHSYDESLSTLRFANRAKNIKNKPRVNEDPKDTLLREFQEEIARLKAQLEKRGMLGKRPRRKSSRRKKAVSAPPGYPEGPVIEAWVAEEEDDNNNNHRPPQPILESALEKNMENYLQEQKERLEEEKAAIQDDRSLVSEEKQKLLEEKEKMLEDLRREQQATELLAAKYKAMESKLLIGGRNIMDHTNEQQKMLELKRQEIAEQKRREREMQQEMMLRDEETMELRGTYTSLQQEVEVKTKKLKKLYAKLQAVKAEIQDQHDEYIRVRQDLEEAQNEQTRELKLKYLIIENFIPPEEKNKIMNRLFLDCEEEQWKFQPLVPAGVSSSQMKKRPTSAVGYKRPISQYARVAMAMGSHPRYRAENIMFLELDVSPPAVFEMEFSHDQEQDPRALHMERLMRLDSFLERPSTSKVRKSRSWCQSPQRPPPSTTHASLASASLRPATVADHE
Chain of UniProt P07948 (P07948 whole entry, looked up): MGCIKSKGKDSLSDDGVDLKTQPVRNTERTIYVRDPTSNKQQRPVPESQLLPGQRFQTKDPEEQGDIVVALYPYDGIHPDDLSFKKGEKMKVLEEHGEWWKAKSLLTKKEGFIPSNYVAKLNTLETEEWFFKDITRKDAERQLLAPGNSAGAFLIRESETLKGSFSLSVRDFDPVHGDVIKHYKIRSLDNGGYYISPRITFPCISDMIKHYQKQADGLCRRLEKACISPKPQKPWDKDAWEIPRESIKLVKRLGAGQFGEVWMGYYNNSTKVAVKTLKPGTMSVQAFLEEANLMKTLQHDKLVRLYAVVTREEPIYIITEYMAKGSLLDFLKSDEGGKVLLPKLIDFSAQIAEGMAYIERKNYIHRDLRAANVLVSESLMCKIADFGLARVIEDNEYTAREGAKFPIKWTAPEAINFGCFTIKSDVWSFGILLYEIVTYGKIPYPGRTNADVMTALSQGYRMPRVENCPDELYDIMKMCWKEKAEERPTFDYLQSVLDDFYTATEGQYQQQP
Chain of UniProt Q9Y448 (Q9Y448 whole entry, looked up): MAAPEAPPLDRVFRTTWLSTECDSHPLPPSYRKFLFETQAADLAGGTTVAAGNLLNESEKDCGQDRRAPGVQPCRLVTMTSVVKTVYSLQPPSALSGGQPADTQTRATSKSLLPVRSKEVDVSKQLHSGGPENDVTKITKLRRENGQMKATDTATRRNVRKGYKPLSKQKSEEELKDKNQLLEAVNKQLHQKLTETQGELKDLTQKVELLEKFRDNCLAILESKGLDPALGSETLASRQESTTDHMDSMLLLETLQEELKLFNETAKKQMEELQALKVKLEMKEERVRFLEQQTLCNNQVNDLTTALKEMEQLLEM
Chain of UniProt P01116 (P01116 whole entry, looked up): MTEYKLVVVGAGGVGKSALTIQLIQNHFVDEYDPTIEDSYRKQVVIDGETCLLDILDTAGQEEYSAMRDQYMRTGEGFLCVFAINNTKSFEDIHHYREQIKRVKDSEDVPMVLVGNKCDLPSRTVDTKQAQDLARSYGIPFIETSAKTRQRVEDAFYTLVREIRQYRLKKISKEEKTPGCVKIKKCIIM
Chain of UniProt Q6P0Q8 (Q6P0Q8 whole entry, looked up): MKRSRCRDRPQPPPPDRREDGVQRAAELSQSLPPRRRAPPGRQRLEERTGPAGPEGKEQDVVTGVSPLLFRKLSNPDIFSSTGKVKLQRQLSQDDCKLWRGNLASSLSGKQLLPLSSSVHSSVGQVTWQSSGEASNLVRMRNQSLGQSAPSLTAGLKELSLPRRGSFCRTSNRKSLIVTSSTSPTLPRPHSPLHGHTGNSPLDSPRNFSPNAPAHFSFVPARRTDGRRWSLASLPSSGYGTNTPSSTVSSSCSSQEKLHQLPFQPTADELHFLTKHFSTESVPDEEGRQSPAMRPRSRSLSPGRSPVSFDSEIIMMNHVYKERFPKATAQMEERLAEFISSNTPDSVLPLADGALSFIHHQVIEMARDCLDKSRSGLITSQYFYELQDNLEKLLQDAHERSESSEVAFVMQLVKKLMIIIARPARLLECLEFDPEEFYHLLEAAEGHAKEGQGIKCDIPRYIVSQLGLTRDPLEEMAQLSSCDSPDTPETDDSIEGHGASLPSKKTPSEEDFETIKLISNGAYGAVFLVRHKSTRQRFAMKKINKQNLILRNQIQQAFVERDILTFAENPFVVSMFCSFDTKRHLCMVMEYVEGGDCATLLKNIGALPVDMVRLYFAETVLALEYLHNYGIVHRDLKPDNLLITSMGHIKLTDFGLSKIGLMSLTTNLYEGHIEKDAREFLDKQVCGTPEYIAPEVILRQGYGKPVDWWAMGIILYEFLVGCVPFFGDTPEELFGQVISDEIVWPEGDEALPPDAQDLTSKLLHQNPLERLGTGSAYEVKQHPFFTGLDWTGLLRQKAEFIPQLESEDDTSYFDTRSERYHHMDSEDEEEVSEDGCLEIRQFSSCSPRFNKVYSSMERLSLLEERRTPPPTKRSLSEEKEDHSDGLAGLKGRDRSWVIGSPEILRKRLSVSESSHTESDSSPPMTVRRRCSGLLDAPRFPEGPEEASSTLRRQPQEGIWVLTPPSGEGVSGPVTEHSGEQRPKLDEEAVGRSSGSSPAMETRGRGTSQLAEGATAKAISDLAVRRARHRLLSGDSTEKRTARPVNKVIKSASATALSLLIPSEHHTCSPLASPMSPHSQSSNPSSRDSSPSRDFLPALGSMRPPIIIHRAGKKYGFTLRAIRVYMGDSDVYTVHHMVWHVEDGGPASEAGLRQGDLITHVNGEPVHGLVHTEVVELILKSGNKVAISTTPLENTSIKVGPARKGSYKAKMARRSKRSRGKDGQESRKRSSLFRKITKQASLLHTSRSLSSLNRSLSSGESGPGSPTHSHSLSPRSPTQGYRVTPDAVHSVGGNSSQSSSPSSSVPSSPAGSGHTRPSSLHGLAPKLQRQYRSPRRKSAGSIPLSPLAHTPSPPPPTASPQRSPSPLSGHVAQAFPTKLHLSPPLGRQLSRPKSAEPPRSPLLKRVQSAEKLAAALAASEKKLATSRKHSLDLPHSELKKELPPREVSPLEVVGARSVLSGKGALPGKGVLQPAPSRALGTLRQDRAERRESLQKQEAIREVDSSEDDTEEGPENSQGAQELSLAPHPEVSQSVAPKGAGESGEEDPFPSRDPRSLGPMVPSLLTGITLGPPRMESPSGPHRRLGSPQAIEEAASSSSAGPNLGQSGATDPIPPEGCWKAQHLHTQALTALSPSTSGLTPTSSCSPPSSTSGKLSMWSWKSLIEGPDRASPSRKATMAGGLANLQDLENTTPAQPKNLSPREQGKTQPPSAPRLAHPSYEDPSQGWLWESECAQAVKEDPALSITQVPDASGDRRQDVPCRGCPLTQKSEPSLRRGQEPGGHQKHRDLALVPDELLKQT
Chain of UniProt O15243 (O15243 whole entry, looked up): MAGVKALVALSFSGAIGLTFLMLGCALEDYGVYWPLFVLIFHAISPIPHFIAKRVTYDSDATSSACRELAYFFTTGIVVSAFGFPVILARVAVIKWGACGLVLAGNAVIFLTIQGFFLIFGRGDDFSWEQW
Chain of UniProt Q9NX58 (Q9NX58 whole entry, looked up): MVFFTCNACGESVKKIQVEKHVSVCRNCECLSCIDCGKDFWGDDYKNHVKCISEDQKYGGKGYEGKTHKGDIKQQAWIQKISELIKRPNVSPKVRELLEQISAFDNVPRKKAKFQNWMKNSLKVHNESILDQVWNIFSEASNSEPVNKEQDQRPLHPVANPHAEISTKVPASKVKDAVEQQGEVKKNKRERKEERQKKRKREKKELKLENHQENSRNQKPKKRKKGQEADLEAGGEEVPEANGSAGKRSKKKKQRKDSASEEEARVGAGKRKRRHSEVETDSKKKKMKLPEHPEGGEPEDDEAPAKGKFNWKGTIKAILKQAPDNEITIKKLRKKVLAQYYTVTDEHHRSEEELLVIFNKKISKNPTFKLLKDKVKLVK
Chain of UniProt O14880 (O14880 whole entry, looked up): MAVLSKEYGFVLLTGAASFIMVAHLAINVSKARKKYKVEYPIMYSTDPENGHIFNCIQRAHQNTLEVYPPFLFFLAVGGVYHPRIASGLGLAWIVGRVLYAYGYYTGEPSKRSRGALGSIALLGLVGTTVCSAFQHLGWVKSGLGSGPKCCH

Row | Target | log2 fold change [1] | log2 fold change [2] | log2 fold change [3] | log2 fold change [4] | log2 fold change [5] | log2 fold change [6] | log2 fold change [7] | log2 fold change [8] | log2 fold change [9] | log2 fold change [10] | log2 fold change [11] | log2 fold change [12] | log2 fold change [13] | log2 fold change [14] | log2 fold change [15]
1 | LBR (UniProt Q14739) | -0.026 | 0.015 | -0.04 | -0.004 | 0.003 | 0.065 | -0.03 | -0.048 | 0.006 | 0.08 | -0.121 | 0.17 | -0.001 | -0.076 | -0.009
2 | MAP2K4 isoform 2 (UniProt P45985) | -0.013 | 0.052 | -0.014 | 0.248 | 0.046 | -0.112 | -0.023 | 0.019 | 0.063 | 0 | -0.119 | -0.216 | 0.023 | 0.013 | 0.028
3 | LYN (UniProt P07948) | 0.158 | 0.218 | 0.457 | -0.026 | 0.095 | -0.125 | -0.154 | 0.842 (active) | 0.084 | -0.037 | 0.025 | -0.305 | -0.058 | -0.108 | 0.149
4 | LYAR (UniProt Q9NX58) | 0.01 | -0.021 | 0.002 | 0.005 | 0.014 | 0.003 | 0 | -0.002 | -0.016 | -0.012 | 0.011 | 0.109 | 0.005 | 0.001 | 0.014
5 | MRPL46 (UniProt Q9H2W6) | -0.036 | 0.039 | 0.016 | 0.064 | 0.03 | -0.034 | 0.05 | 0.03 | -0.023 | 0.035 | 0.021 | -0.21 | 0.155 | 0.036 | -0.049
6 | MGST3 (UniProt O14880) | 0.024 | 0.016 | 0.029 | -0.019 | -0.062 | 0.016 | -0.014 | 0.009 | -0.013 | -0.031 | -0.025 | 0.128 | 0 | 0.033 | 0.041
7 | LRPPRC (UniProt P42704) | -0.019 | -0.004 | -0.062 | 0.012 | 0.056 | -0.003 | -0.027 | 0.052 | 0.047 | 0.004 | -0.004 | -0.259 (active) | 0.072 | 0.023 | 0.035
8 | LGALS3BP (UniProt Q08380) | -0.056 | 0.06 | 0.339 | -0.043 | -0.128 | -0.007 | -0.123 | 0.111 | 0.125 | 0.137 | 0.153 | 0.176 | -0.121 | 0.113 | -0.129
9 | KNSTRN (UniProt Q9Y448) | 0.012 | 0.03 | -0.048 | -0.071 | -0.005 | 0.165 | 0.033 | -0.02 | -0.002 | -0.01 | -0.018 | -0.054 | 0 | 0.057 | 0.02
10 | MED8 isoform 2 (UniProt Q96G25) | 0.084 | -0.033 | -0.017 | -0.007 | 0.044 | -0.043 | 0.081 | -0.005 | 0.016 | 0.024 | 0.019 | 0.037 | -0.012 | -0.026 | 0
11 | KIF2A isoform 4 (UniProt O00139) | 0.021 | -0.015 | -0.022 | -0.02 | 0.042 | -0.005 | 0.015 | 0.021 | 0.017 | 0.006 | -0.018 | -0.518 (active) | 0.044 | -0.015 | -0.006
12 | LETM1 (UniProt O95202) | 0.038 | -0.021 | -0.008 | 0.048 | 0.007 | 0.043 | 0.008 | -0.012 | -0.011 | -0.024 | -0.041 | 0.084 | -0.021 | -0.006 | 0.009
13 | MOCS1 isoform 8 (UniProt Q9NZB8) | 0.188 | -0.03 | 0.074 | 0.227 | -0.013 | -0.082 | -0.231 | 0.093 | 0.021 | -0.033 | -0.1 | 0.06 | -0.018 | -0.111 | -0.051
14 | LRIF1 (UniProt Q5T3J3) | -0.147 | 0.086 | 0.047 | 0.022 | -0.011 | 0 | 0.057 | -0.008 | -0.163 | -0.056 | 0.079 | 0.082 | -0.11 | -0.024 | 0.001
15 | KIF3C (UniProt O14782) | -0.038 | -0.117 | 0.026 | 0.191 | 0.062 | -0.204 | -0.187 | 0.043 | -0.194 | 0.145 | 1.17 (active) | -0.352 | 0.249 | 0.074 | 0.032
16 | KRAS isoform 2 (UniProt P01116) | – | – | -0.029 | – | -0.025 | 0.018 | – | 0.001 | -0.046 | 0.036 | – | 0.068 | -0.015 | -0.045 | -0.129
17 | MOCS3 (UniProt O95396) | -0.008 | -0.054 | -0.056 | 0.056 | -0.049 | -0.219 | 0.045 | -0.054 | – | -0.03 | 0.062 | -0.458 (active) | -0.012 | 0.053 | 0.035
18 | KIF18B (UniProt Q86Y91) | – | – | 0.073 | – | 0.076 | -0.025 | – | 0.17 | 0.025 | – | – | – | – | -0.098 | -0.035
19 | KIFC3 isoform 6 (UniProt Q9BVG8) | – | – | -0.055 | – | -0.146 | -0.189 | – | 0.079 | – | -0.213 | 0.03 | -0.025 | -0.124 | 0.119 | -0.063
20 | MAPK7 (UniProt Q13164) | – | – | – | – | – | -0.156 | – | -0.044 | 0.028 | 0.011 | – | -0.102 | 0 | -0.01 | 0.029
21 | MAST2 (UniProt Q6P0Q8) | – | – | 0.049 | – | 0.044 | -0.024 | – | 0.047 | -0.005 | -0.036 | 0.062 | -0.166 | 0.055 | -0.013 | -0.189
22 | MAPK3 (UniProt H0YEX6) | -0.522 | 0.646 | – | 0.12 | – | – | 0.097 | – | – | – | – | – | – | – | –
23 | LEPROT (UniProt O15243) | – | – | – | – | – | -0.089 | – | 0.092 | -0.147 | 0.024 | – | -0.641 (active) | 0.167 | -0.007 | 0.115
24 | MEX3A (UniProt A1L020) | 0.026 | -0.069 | -0.029 | -0.137 | -0.084 | – | 0.211 | – | – | – | -0.106 | – | – | – | –

— the supplement of paper PMC10849652
